This is an account of results in PubChem BioAssay (EPA / NIEHS).

By AC50 is commonly meant the concentration giving half of the maximal activity seen.

Activity calls are given as the source filed them. Rule for the calls: active = hit-call score of the fitted dose curve at least 0.9, where 1 is the maximum; inactive = score below 0.9.

The nature of experiment [1]: ATG_E_Box_CIS: Attagene CIS-FACTORIAL HepG2 Assay for human Enhancer Box (E-box) (AID 2282936). Particulars: HepG2 E-box cis-reporter transcription, actives raise or lower the signal. The method in brief:
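DMSO served as negative control and baseline for bidirectional fitting. Human hepatoma HepG2 cells, transiently transfected with cis-reporter constructs, were dosed 24 h; reporter mRNA read by RT-PCR and capillary electrophoresis.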

Experiment [2] in a line: ATG_M_61_CIS: Attagene CIS-FACTORIAL HepG2 Assay for M61 Transcription Factor (Internal Marker) (AID 2282937). Particulars: HepG2 Attagene CIS-FACTORIAL M61 internal marker reporter; actives raise or lower the signal. The method, boiled down:
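Readout is reporter mRNA by RT-PCR, fluorescent primer extension and capillary electrophoresis, with gain or loss fitted relative to DMSO. Transfected HepG2 cells carrying endogenous-TF-driven cis reporters were exposed to chemicals for 24 hours.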

Experiment [3] is described as follows: ATG_EGR_CIS: Attagene CIS-FACTORIAL HepG2 Assay for human Early Growth Response 1 (EGR1) (AID 2282938). Particulars: HepG2 Attagene CIS-FACTORIAL EGR reporter mRNA; actives raise or lower the signal. The method, boiled down: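 After 24 h compound exposure, RNA from reporter-transfected HepG2 cells was reverse-transcribed, PCR-amplified, fluorescently labelled and resolved by capillary electrophoresis. EGR1 reporter transcript changes, up or down, were fitted against DMSO, reflecting endogenous transcription-factor activity.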

The nature of experiment [4]: ATG_M_19_CIS: Attagene CIS-FACTORIAL HepG2 Assay for M19 Transcription Factor (Internal Marker) (AID 2282939). Particulars: HepG2 Attagene CIS-FACTORIAL M19 internal marker reporter; actives raise or lower the signal. The method, boiled down:
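In this multiplexed cell assay, transiently transfected HepG2 reporter units report endogenous transcription-factor activity; after 24 hours of treatment, labelled reporter cDNA fragments are quantified by capillary electrophoresis and fitted bidirectionally against DMSO.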

Experiment [5] is described as follows: ATG_Ets_CIS: Attagene CIS-FACTORIAL HepG2 Assay for human Erythroblast Transformation Specific (ETS) (AID 2282941). Particulars: HepG2 ETS cis-reporter transcription, actives raise or lower the signal. The method in brief:
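Human HepG2 hepatoma cells were transiently transfected with promoter-driven reporter constructs and treated for 24 hours. Reporter transcripts were quantified by RT-PCR with fluorescent primer extension; bidirectional curve fitting used DMSO as reference.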

Experiment [6] addresses Hepatocyte nuclear factor 3-beta (Homo sapiens) (UniProt Q9Y261). The experiment can be described thus: ATG_FoxA2_CIS: Attagene CIS-FACTORIAL HepG2 Assay for human Forkhead box A2 (FOXA2) (AID 2282942). Particulars: HepG2 cis-reporter transcription factor activity, 24 h; actives raise or lower the signal. The method in brief:
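Endogenous transcription factor activity is captured via cis-element-driven reporter transcripts in transfected HepG2. Total RNA taken at 24 h post-dosing; labelled RT-PCR products resolved by capillary electrophoresis. Gain or loss fitted versus DMSO.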

Experiment [7] can be described thus: ATG_FoxO_CIS: Attagene CIS-FACTORIAL HepG2 Assay for human Forkhead box O (FoxO) (AID 2282943). Particulars: HepG2 Attagene cis-reporter, FoxO element, mRNA; actives raise or lower the signal. The method, boiled down:
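Human hepatoma HepG2 cells carry transiently introduced reporter transcription units controlled by cis promoter elements. Chemical treatment lasted 24 h, and mRNA signal was compared with DMSO.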

Experiment [8] is described as follows: ATG_GATA_CIS: Attagene CIS-FACTORIAL HepG2 Assay for human GATA Binding Protein (AID 2282944). Particulars: HepG2 GATA cis-element reporter, Attagene multiplex mRNA; actives raise or lower the signal. The method, boiled down:
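Measures endogenous transcription factor-driven reporter mRNA in HepG2 cells transiently carrying cis-regulated constructs. 24 h dosing; RNA via oligo(dT) reverse transcription, PCR, HpaI digestion, capillary electrophoresis; fitted relative to DMSO.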

Experiment [9] in a line: ATG_ERE_CIS: Attagene CIS-FACTORIAL HepG2 Assay for Estrogen Response Element (ERE) (AID 2282940). Particulars: HepG2 ERE cis-reporter, Attagene RNA transcript; actives raise or lower the signal. The method, boiled down: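 Measuring endogenous transcription factor output, the assay doses transfected HepG2 cells for 24 hours and quantifies reporter transcripts by fluorescent RT-PCR and capillary electrophoresis, with DMSO as baseline.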

Experiment [10] can be described thus: ATG_GLI_CIS: Attagene CIS-FACTORIAL HepG2 Assay for human Zinc Finger Protein GLI1 (AID 2282945). Particulars: HepG2, Attagene cis-factorial reporter mRNA, GLI element; actives raise or lower the signal. The method, boiled down: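 Bidirectional curve fits relative to DMSO, using reporter mRNA levels from RT-PCR plus capillary electrophoresis. Cells were HepG2 transiently carrying cis-regulated reporter constructs, harvested 24 h after dosing.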

Chain of Hepatocyte nuclear factor 3-beta (Homo sapiens) (Q9Y261 whole entry, looked up): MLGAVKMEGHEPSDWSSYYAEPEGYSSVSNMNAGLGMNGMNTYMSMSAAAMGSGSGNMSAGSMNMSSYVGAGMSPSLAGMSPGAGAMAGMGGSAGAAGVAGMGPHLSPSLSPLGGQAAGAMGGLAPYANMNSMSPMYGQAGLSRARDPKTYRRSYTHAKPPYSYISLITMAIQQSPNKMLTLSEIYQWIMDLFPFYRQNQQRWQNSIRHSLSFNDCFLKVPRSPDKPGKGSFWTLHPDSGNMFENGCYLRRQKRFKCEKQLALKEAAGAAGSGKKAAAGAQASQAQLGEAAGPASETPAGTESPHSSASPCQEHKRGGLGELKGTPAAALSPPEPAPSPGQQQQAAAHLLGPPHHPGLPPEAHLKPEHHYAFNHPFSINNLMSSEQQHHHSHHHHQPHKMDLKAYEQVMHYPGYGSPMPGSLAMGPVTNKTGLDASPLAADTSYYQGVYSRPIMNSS

In the case of `CCCCC(CC)COC(=O)c1ccc(O)cc1` (stereo unspecified), the outcome in [1], in experiment [2], in [3], in experiment [4], in [5] and in experiment [6] was inactive. Besides, the outcome in experiment [7] and in [8] was inactive.
As for `CCCCCCC(=O)c1ccccc1`, the result in experiment [1], in experiment [2], in experiment [3], in experiment [4], in experiment [5] and in [6] was inactive. The result in experiment [7] and in experiment [8] was inactive.
For the compound `CCCCCCCCCCCC(=O)OCC(O)CO` (stereo unspecified), the outcome in [1], in experiment [2], in experiment [3], in experiment [4], in experiment [9] and in experiment [5] was inactive. Also, the outcome in experiment [6], in experiment [7] and in [8] was inactive.
On to `CN(C)c1ccncc1`, for which the result in experiment [1], in experiment [2], in experiment [3], in [4], in experiment [9] and in experiment [5] was inactive. The compound was classed as inactive in experiment [6], in [8] and in experiment [10].
`CC1(C)O[C@@H]2[C@@H](CO[C@@]3(COS(N)(=O)=O)OC(C)(C)O[C@@H]23)O1`: the outcome in experiment [1], in [2], in [3], in experiment [4], in [9] and in experiment [5] was inactive. In addition, the compound was classed as inactive in [6], in experiment [7], in experiment [8] and in experiment [10].
`CCCC(=O)C(CC)Sc1ccoc1C` (stereo unspecified): the result in [1], in experiment [2], in experiment [3], in experiment [4], in experiment [5] and in experiment [6] was inactive. In addition, the outcome in experiment [7], in experiment [8] and in experiment [10] was inactive. In experiment [9], the AC50 is 88.9 µM (active).
Turning to `CCc1cc(C(C)(C)C)c(O)c(C(C)(C)C)c1`, the AC50 in experiment [1] was 24.4 µM (active). Also, the call in experiment [2], in experiment [3], in [4], in experiment [5], in experiment [6] and in [7] was inactive. Further, the compound was classed as inactive in experiment [8].
Regarding `Nc1ccc2c(O)cc(S(=O)(=O)O)cc2c1`, the outcome in experiment [1], in experiment [2], in experiment [3], in experiment [4], in [5] and in [6] was inactive. Besides, the outcome in experiment [7] and in experiment [8] was inactive.
For the compound `CCOc1ccccc1O`, the outcome in experiment [1], in [2], in [3], in experiment [4], in experiment [5] and in experiment [6] was inactive. In addition, the compound was classed as inactive in experiment [7] and in [8].
On to `Cc1ccc(C)o1`, for which the outcome in experiment [1], in experiment [2], in experiment [3], in experiment [4], in [5] and in experiment [6] was inactive. Moreover, the result in experiment [7] and in experiment [8] was inactive.
For `O=C(Nc1ccc2c(O)c(N=Nc3ccc(N=Nc4ccc(S(=O)(=O)O)cc4)cc3)c(S(=O)(=O)O)cc2c1)c1ccccc1`, the outcome in experiment [1], in experiment [2], in [3], in [4], in [9] and in experiment [5] was inactive. For the same compound, the compound was classed as inactive in experiment [6], in [8] and in experiment [10].
Take `CN(c1nccc(=O)[nH]1)C1CCN(c2nc3ccccc3n2Cc2ccc(F)cc2)CC1`: the outcome in experiment [1], in experiment [2], in [3], in [4], in experiment [9] and in experiment [5] was inactive. Further, the compound was called inactive in experiment [6], in experiment [7], in experiment [8] and in [10].
As for `CCCCCCOCCOCCO`, the result in experiment [1], in experiment [2], in experiment [3], in experiment [4], in experiment [5] and in [6] was inactive. Moreover, the result in [7] and in experiment [8] was inactive.
Regarding `C#CC(C)N(C)C(=O)Nc1ccc(Cl)cc1` (stereo unspecified), the outcome in experiment [1], in experiment [2], in [3], in [4], in experiment [5] and in experiment [6] was inactive. Further, the call in experiment [7] and in [8] was inactive.
As for `CCC(=O)OCCOc1ccccc1`, the outcome in experiment [1], in experiment [2], in experiment [3], in experiment [4], in [9] and in [5] was inactive. In addition, the result in [6], in experiment [8] and in experiment [10] was inactive.
As to `C[C@@H]1CCN(C(=O)[C@H](CCCN=C(N)N)NS(=O)(=O)c2cccc3c2NC[C@H](C)C3)[C@@H](C(=O)O)C1`, the result in experiment [1], in experiment [2], in experiment [3], in [4], in experiment [9] and in experiment [5] was inactive. For the same compound, the compound was called inactive in [6], in experiment [7], in experiment [8] and in [10].
Turning to `CCCCC1(COC(=O)CCC(=O)O)C(=O)N(c2ccccc2)N(c2ccccc2)C1=O`, the outcome in [1], in [2], in [3], in experiment [4], in [9] and in [5] was inactive. The call in experiment [6], in [7], in experiment [8] and in [10] was inactive.
Regarding `CC(C)Nc1nc(N)nc(Cl)n1`, the outcome in experiment [1], in experiment [2], in [3], in [4], in experiment [5] and in experiment [6] was inactive. For the same compound, the result in experiment [7] and in [8] was inactive.
As for `CC(C)CCCCCCc1ccc(OCCOCCO)cc1`, the result in experiment [1], in experiment [2], in experiment [3], in experiment [4], in experiment [9] and in experiment [5] was inactive. Moreover, the call in [6], in experiment [7], in experiment [8] and in experiment [10] was inactive.
In the case of `Brc1ccc(Br)c(Br)c1`, the outcome in experiment [1], in experiment [2], in [3], in [4], in experiment [9] and in [5] was inactive. Further, the compound was classed as inactive in [6], in experiment [7], in experiment [8] and in experiment [10].
Turning to `Cc1ncc([N+](=O)[O-])n1CCO`, the result in experiment [1], in experiment [2], in [3], in experiment [4], in [9] and in experiment [5] was inactive. The outcome in [6], in experiment [7] and in experiment [8] was inactive.
Take `COCCOC(=O)c1ccccc1C(=O)OCCOC`: the outcome in experiment [1], in experiment [2], in [3], in experiment [4], in experiment [5] and in [6] was inactive. The result in [7] and in experiment [8] was inactive.
Turning to `Cc1[nH]c(=O)c(C#N)cc1-c1ccncc1`, the outcome in experiment [1], in experiment [2], in experiment [3], in experiment [4], in [9] and in experiment [5] was inactive. Further, the compound was called inactive in [6], in experiment [8] and in [10].
Turning to `c1ccc(CN(Cc2ccccc2)Cc2ccccc2)cc1`, the result in [1], in experiment [2], in experiment [3], in [4], in experiment [5] and in experiment [6] was inactive. Also, the compound was called inactive in experiment [7] and in [8].
`CS(=O)(=O)OCCCCOS(C)(=O)=O`: the result in experiment [1], in experiment [2], in experiment [3], in experiment [4], in [9] and in [5] was inactive. Besides, the compound was classed as inactive in experiment [6], in experiment [7], in [8] and in [10].
In the case of `O=CN1CCOCC1`, the result in experiment [1], in experiment [2], in experiment [3], in experiment [4], in experiment [9] and in [5] was inactive. The compound was called inactive in [6], in experiment [7], in experiment [8] and in [10].
Consider `O=C(O)c1cccnc1C(=O)O`, for which the result in experiment [1], in experiment [2], in [3], in [4], in [9] and in experiment [5] was inactive. In addition, the compound was called inactive in experiment [6], in experiment [8] and in experiment [10].
